Consider 26 molecules from PubChem BioAssay (EPA / NIEHS).

The nature of test [1]: ATG_XTT_Cytotoxicity: Cytotoxicity Assessment in the Attagene TRANS-FACTORIAL HepG2 Assay (AID 2283584). Put shortly: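 Cells: human HepG2, transiently transfected with MRTU reporter constructs. Exposure 24 h. Readout: XTT, cell number. Baseline/neg ctrl DMSO; loss-of-signal scored.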
The nature of test [2]: TOX21_p53_BLA_p2_viability: Viability Assessment in the Tox21 HCT-116 p53 Agonism Beta-lactamase Assay, Phase 2 (AID 2283591).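 Further: compound exposure lasted 16 h at 37 °C; actives lower the ATP signal meaning cytotoxicity.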 In outline:
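Cytotoxicity readout: CellTiter-Glo ATP luminescence, 30 min at room temperature, after the beta-lactamase read. Cells were HCT116 exposed 16 h at 37C to compounds pin-transferred at 217-fold dilution from DMSO stocks.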

In test [3] the target is Cellular tumor antigen p53 (Homo sapiens) (UniProt P04637). The test is described as follows: TOX21_p53_BLA_p2_ratio: Tox21 HCT-116 p53 Agonism Beta-lactamase Assay, Ratio, Phase 2 (AID 2283592). Put shortly:
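HCT116 p53-bla; 4000 cells/well; 5 h pre-incubation; cpd in DMSO, 217-fold dilution; 16 h 37C/5% CO2; CCF4-AM 2 h RT; Ex 405, Em 460/530 ratio; DMSO = baseline; positive fitting direction.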

Test [4] is described as follows: TOX21_p53_BLA_p3_viability: Viability Assessment in the Tox21 HCT-116 p53 Agonism Beta-lactamase Assay, Phase 3 (AID 2283593).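 Further: cells exposed to compound for 16 h before reading.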 In outline: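 Cellular ATP was quantified by CellTiter-Glo luminescence, read after 30 min at room temperature. Beforehand, HCT116 cells (4000/well) received compound 5 h post-seeding, 217-fold diluted from DMSO, then incubated 16 h at 37C.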

Test [5] can be described thus: TOX21_p53_BLA_p4_viability: Viability Assessment in the Tox21 HCT-116 p53 Agonism Beta-lactamase Assay, Phase 4 (AID 2283597).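 Further: hits lower the luminescence signal meaning cytotoxicity.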 Put shortly: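 Cells plated, 5 h pre-incubation; DMSO compounds pinned (217-fold dilution); 16 h, 37C/5% CO2; CCF4-AM 2 h RT; CellTiter-Glo 30 min RT; luminescence read.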
The target in test [6] is Cellular tumor antigen p53 (Homo sapiens) (UniProt P04637). The test is described as follows: TOX21_p53_BLA_p4_ratio: Tox21 HCT-116 p53 Agonism Beta-lactamase Assay, Ratio, Phase 4 (AID 2283601). In outline:
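Signal is the blue/green (460nm/530nm) ratio of cleaved versus uncleaved CCF4-AM substrate, read after 2 h substrate loading. Cells were HCT116 carrying the p53-responsive beta-lactamase reporter, dosed 16 h at 37C, 5% CO2; CellTiter-Glo measured in parallel.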

Test [7] shares this target. As to the kind of experiment: TOX21_p53_BLA_p5_ratio: Tox21 HCT-116 p53 Agonism Beta-lactamase Assay, Ratio, Phase 5 (AID 2283599). In outline:
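Beta-lactamase reporter ratio (blue 460 nm over green 530 nm, 405 nm excitation) after 2 h CCF4-AM loading, in HCT-116 cells exposed 16 h at 37 C to compounds pinned at 217-fold dilution. Increases relative to DMSO baseline scored.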

Test [8] is described as follows: ACEA_AR_agonist_AUC_viability: ACEA Biosciences xCELLigence Real-Time Cell Analysis on Androgen Receptor Agonism for Viability (AID 2283775). In outline: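 Real-time impedance tracking of 22Rv1 growth, readings every 5 min for 5 h then hourly; area-under-curve viability endpoint at 80 hours, relative to DMSO. Compounds at eight concentrations, 1:4 steps, top 100 uM, n = 2.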

The nature of test [9]: ACEA_AR_antagonist_AUC_viability: ACEA Biosciences xCELLigence Real-Time Cell Analysis on Androgen Receptor Antagonism for Viability (AID 2283776).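 Further: 22Rv1 human prostate cancer cells growing on impedance electrode plates; hits lower the growth signal relative to DMSO meaning cytotoxicity.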 In outline:
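Viability endpoint from label-free cell-index monitoring: 22Rv1 cultures treated with an eight-point 1:4 dilution series starting at 100 uM final, AUC at 80 h fitted against DMSO.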

Test [10] concerns the target Cellular tumor antigen p53 (Homo sapiens) (UniProt P04637). As to the kind of experiment: TOX21_p53_BLA_p3_ratio: Tox21 HCT-116 p53 Agonism Beta-lactamase Assay, Ratio, Phase 3 (AID 2283596). In outline: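 HCT116 p53-bla cells (4000/well) given compound in DMSO (217-fold dilution) after 5 h, incubated 16 h at 37C. CCF4-AM substrate 2 h at room temperature; 460/530 nm emission ratio, gain fitted against DMSO.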

The test system of test [11] is zebrafish Androgen Receptor (AR), gene 100005148. The test is described as follows: ATG_zfAR_XSP1: Attagene TRANS-FACTORIAL Multi-Species (XSP1) HepG2 Assay for zebrafish Androgen Receptor (AR) (AID 2283771). Put shortly: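 HepG2 cells were transiently transfected with a zebrafish AR-GAL4 reporter system and partially stimulated with 3 nM 6-alpha-fluorotestosterone. Reporter mRNA was measured after 24 h dosing by RT-PCR with capillary electrophoresis, and gain-of-signal was fitted relative to DMSO.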

Test [12] addresses zebrafish Estrogen Receptor (ESR1), esr1 (gene 259252) (UniProt P57717). The test is described as follows: ATG_zfER1_XSP1: Attagene TRANS-FACTORIAL Multi-Species (XSP1) HepG2 Assay for zebrafish Estrogen Receptor (ESR1) (AID 2283772). Put shortly:
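Transfect HepG2 with GAL4-UAS multi-reporter constructs; treat 24 h (medium carries 3 nM 6-alpha-fluorotestosterone); extract RNA, reverse-transcribe, PCR-amplify, FAM-label, digest with HpaI; resolve by capillary electrophoresis and compare against DMSO baseline.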

In test [13] the test system is zebrafish Estrogen Receptor (ESR2B), gene 317733. As to the kind of experiment: ATG_zfER2b_XSP1: Attagene TRANS-FACTORIAL Multi-Species (XSP1) HepG2 Assay for zebrafish Estrogen Receptor (ESR2B) (AID 2283773). Put shortly:
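Gain-of-signal endpoint relative to DMSO: reporter transcript levels quantified by RT-PCR and capillary electrophoresis after 24 h compound exposure of HepG2 cells expressing a zebrafish ER2b-Gal4 chimera.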

The subject of test [14] is frog Estrogen Receptor (ESR2), gene 100174814. As to the kind of experiment: ATG_frER2_XSP1: Attagene TRANS-FACTORIAL Multi-Species (XSP1) HepG2 Assay for frog Estrogen Receptor (ESR2) (AID 2283774). In outline:
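Transactivation of an exogenous receptor-Gal4 fusion is tracked in transfected HepG2 cells via induced reporter transcript levels. After 24 h treatment, RT-PCR with capillary electrophoresis quantifies signal gain over DMSO.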

Test [15] has as its system frog Estrogen Receptor (ESR1), gene 398734. As to the kind of experiment: ATG_frER1_XSP1: Attagene TRANS-FACTORIAL Multi-Species (XSP1) HepG2 Assay for frog Estrogen Receptor (ESR1) (AID 2283777). Put shortly: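 Human hepatoma HepG2 cells carried transiently transfected multiplexed Gal4-driven reporters and were exposed to test chemicals for 24 hours. Transcripts were quantified by fluorescent RT-PCR with capillary electrophoresis, referenced to DMSO.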

For test [16], the system named is zebrafish Estrogen Receptor (ESR2A), gene 317734. The test is described as follows: ATG_zfER2a_XSP1: Attagene TRANS-FACTORIAL Multi-Species (XSP1) HepG2 Assay for zebrafish Estrogen Receptor (ESR2A) (AID 2283778). Put shortly: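 Cells were transfected, dosed for 24 h, then total RNA was isolated. After oligo(dT) reverse transcription, reporter sequences were amplified, FAM-labelled by primer extension, digested with HpaI and sized by capillary electrophoresis; DMSO served as baseline.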

A short description of test [17]: CEETOX_H295R_MTT_cell_viability: Viability Assessment in the CeeTox HT-H295R MTT Assay (AID 2283718; active means hit-call score of the fitted dose curve at least 0.9, where 1 is the maximum; inactive means score below 0.9;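 further: curve fitted both ways so AC50 may mark viability loss or gain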). Put shortly:
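MTT reduction (0.5 mg/ml, 4 h at 37 C; absorbance at 570 and 650 nm) gave viability as background-corrected percent change versus controls. H295R cells had 48 h forskolin (10 uM) prestimulation, then 48 h chemical exposure at 0.1% DMSO.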

“And” between values parts separate entries of the source, which are not always exact repeats. Identical values can stand only once. Inconclusive results are not listed. Some compounds were tested as several samples or in several runs, with calls that do not always agree. The source made the active and inactive calls. How the source made its calls, unless noted: active means hit-call score of the fitted dose curve at least 0.9, where 1 is the maximum; inconclusive means response in the unintended direction; inactive means score below 0.9.

Chain of Cellular tumor antigen p53 (Homo sapiens) (P04637 whole entry, looked up): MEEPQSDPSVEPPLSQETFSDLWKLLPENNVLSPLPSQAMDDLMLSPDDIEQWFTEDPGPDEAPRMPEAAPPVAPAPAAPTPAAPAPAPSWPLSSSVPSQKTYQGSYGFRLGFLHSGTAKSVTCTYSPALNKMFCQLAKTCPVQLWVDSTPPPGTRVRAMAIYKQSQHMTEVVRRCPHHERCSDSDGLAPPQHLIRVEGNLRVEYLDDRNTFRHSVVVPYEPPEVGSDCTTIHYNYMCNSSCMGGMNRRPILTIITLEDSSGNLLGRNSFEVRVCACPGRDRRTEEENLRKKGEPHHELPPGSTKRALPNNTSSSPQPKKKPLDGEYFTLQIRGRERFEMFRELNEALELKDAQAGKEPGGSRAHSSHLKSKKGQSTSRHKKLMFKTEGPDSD
Chain of zebrafish Estrogen Receptor (ESR1), esr1 (gene 259252) (P57717 whole entry, looked up, the tested form may be a part): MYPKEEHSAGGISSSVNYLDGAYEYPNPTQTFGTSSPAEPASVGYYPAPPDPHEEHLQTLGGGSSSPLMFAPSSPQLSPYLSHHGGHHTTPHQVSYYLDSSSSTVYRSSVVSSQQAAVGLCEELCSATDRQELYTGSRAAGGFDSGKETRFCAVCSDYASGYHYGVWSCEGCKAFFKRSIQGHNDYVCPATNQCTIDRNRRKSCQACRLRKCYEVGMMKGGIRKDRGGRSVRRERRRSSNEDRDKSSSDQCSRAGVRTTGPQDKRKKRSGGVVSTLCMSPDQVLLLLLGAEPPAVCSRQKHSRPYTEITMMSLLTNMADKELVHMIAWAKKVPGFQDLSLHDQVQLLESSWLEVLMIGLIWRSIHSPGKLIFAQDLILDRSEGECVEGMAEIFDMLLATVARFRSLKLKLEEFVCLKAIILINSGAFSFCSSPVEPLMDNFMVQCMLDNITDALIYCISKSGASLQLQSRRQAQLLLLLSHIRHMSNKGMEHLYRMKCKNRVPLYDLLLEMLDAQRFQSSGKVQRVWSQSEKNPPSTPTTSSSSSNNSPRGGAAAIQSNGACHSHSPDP

Take `Nc1cc(Cl)c(N)c(Cl)c1`: the molecule was classed as inactive in test [1], in test [2], in test [3], in [4], in test [5] and in test [6].

Regarding `CCCCCCOC(=O)c1ccccc1`, the call in test [1], in test [2], in test [3], in test [4], in test [5] and in [7] was inactive. Besides, the result in test [6] and in test [8] was inactive.

On to `CCc1c(Br)c(Br)c(Br)c(Br)c1Br`, for which the call in test [1] was inactive.

As for `CC(C)=CCCC(C)CCOC(=O)C(C)C` (centres undefined), the result in [1] was inactive.

Consider `O[Si](c1ccccc1)(c1ccccc1)c1ccccc1`, for which, in test [1], the molecule was called inactive.

What is called AC50 is the concentration at which the activity in the assay is half-maximal. With `CNC(=S)NC`, the molecule was classed as inactive in test [1], in [2], in [3], in [4], in [7] and in test [6]. Moreover, the molecule was called inactive in [8] and in test [9]. Further, in [5], the concentration at half-maximal activity (AC50) is 46.1 µM (active).

Turning to `C1COCCN1`, the molecule was classed as inactive in [1], in test [2], in [3], in test [4], in test [10] and in [5]. The result in test [7], in [6], in test [8] and in [9] was inactive.

Take `C(=C(c1ccccc1)c1ccccc1)c1ccccc1`: the result in test [1], in test [2], in test [3], in [4], in test [5] and in test [7] was inactive. In addition, the molecule was classed as inactive in test [11], in test [9], in [15] and in test [16]. Further, the AC50 in test [12] was 0.272 µM (active); in test [13], 0.0504 µM (active); in [14], 0.0249 µM (active).

For the molecule `CS(C)(=O)=O`, the molecule was called inactive in test [1].

As for `OC[C@@H](O)[C@@H](O)[C@H](O)[C@@H](O)CO`, the molecule was classed as inactive in [1], in [2], in test [3], in test [4], in test [10] and in [7]. For the same molecule, the outcome in [6], in test [8] and in test [9] was inactive.

Take `COC(OC(C)=O)c1ccccc1` (centres undefined): the outcome in test [1] was inactive.

Turning to `CO[Si](OC)(c1ccccc1)c1ccccc1`, the molecule was classed as inactive in test [1].

Turning to `CC(C)(C)c1ccc(OC2CCCCC2O)cc1` (centres undefined), in [1], the outcome was inactive.

Consider `CCCCCCCCCCCCCCCC[N+](C)(C)Cc1ccccc1`, for which the call in test [1], in [3] and in [10] was inactive. Also, the concentration at half-maximal activity (AC50) in test [2] is 42.5 µM (active) and 23 µM (active); in [3] it was 64.7 µM (active); in test [4] it was 33.5 µM (active) and 9 µM (active); in [5], 25.9 µM (active) and 27.1 µM (active); in [7], 75.8 µM (active) and 38.4 µM (active); in test [6], 42.3 µM (active) and 43.4 µM (active).

With `C=CC/C=C/C/C=C/C/C=C/C`, in test [1], the molecule was classed as inactive.

Regarding `O=S(=O)(O)c1ccc2ccccc2c1`, the molecule was called inactive in test [1], in test [2], in [3], in test [4], in test [5] and in test [7]. In addition, the result in test [6], in test [8] and in [9] was inactive.

For `O=C(C=Cc1ccccc1)OCC=Cc1ccccc1`, the call in [1], in [2], in [3], in test [4], in test [10] and in test [6] was inactive.

With `C#C[C@]1(O)CC[C@H]2[C@@H]3CCc4cc(OC)ccc4[C@H]3CC[C@@]21C`, the outcome in test [1], in test [2], in [3], in test [4], in test [10] and in test [5] was inactive. The outcome in test [7], in test [6], in test [8] and in test [9] was inactive. The AC50 in [17] was 44 µM (active).

For `CCCCOCCOCCOC(=O)CCCCC(=O)OCCOCCOCCCC`, the molecule was classed as inactive in [1].

Consider `CCCCNc1ccccc1`, for which the molecule was called inactive in [1], in test [2], in [3], in test [4], in test [10] and in [5]. Further, the outcome in test [7] and in test [6] was inactive.

As for `CCN(CC)c1ccc2c(C)cc(=O)oc2c1`, the molecule was classed as inactive in test [1], in [2], in test [4] and in test [5]. Also, the AC50 in [3] is 36.8 µM (active) and 44.9 µM (active); in test [10], 40.9 µM (active) and 38.6 µM (active); in [7], 38.6 µM (active) and 31.6 µM (active); in test [6] it was 41.6 µM (active) and 36 µM (active).

`Cc1ccc(S(=O)(=O)NCl)cc1`: the molecule was classed as inactive in test [1], in [2], in [3], in test [4], in test [10] and in test [5]. The outcome in [7] and in [6] was inactive.

As to `CC(C)c1ccccc1N`, the call in [1] was inactive.

For `Nc1ccc([N+](=O)[O-])cc1O`, the molecule was classed as inactive in test [1], in [2], in [3], in test [4], in test [10] and in test [5]. In addition, the result in test [7] and in test [6] was inactive.

Turning to `CCCCCC=O`, the outcome in test [1], in test [2], in test [3], in [10], in test [5] and in test [7] was inactive.

Turning to `c1ccc(-c2ccccc2-c2ccccc2)cc1`, the molecule was classed as inactive in test [1].
